# The full list was thinned out, with hits kept by preference.
# TbREL1 primary: TbREL1 inhibition, primary screen; P86926; TbREL1 RNA ligation, FRET fluorescence; inhibition, % at 9.66 µM; 89,000 compounds, 0.49% hits; AID 1117264;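 active means inhibition above the mean inhibition across all screened compounds plus 3 SD, cut at about 11% in these data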;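 further: 0% = plate median of test wells and 100% = NSC42067 control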
# Target sequence (P86926 whole entry, looked up): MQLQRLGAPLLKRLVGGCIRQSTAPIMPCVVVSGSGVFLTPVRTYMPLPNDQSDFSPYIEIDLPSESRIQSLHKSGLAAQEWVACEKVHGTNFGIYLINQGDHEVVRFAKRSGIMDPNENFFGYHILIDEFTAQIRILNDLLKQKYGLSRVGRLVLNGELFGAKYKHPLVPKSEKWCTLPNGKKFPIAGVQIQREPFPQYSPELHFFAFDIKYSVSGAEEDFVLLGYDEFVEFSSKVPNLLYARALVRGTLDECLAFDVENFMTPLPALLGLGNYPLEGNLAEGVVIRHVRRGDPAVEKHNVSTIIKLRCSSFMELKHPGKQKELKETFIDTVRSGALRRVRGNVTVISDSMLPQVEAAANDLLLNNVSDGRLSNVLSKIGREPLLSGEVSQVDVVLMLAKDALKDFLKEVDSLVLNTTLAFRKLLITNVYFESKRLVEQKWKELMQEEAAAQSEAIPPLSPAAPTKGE
# TbREL1 conf: TbREL1 inhibition, confirmation; TbREL1 RNA ligation, FRET fluorescence; inhibition, % at 9.66 µM; shares compounds with TbREL1 primary; 390 compounds, 37% hits;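 active means mean inhibition across replicates above a set limit taken from the earlier primary screen, cut at about 11% in these data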;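 further: 0% = REL1 with substrate and DMSO and 100% = REL1 plus control inhibitor NSC42067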
# * = called active by the depositor.
SMILES,TbREL1 primary,others
COc1ccc(C2C(C(=O)N3CCOCC3)CC(=O)N2c2ccc(OC)cc2)cc1 (centres undefined),-0.3,
C#CCOCCOCCOCCNc1nc(N2CCN(C(=O)[C@H](CCCCN)n3cc(CN)nn3)CC2)nc(N2CCN(C(=O)[C@H](CCC(=O)O)n3cc([C@@H](N)CCCCN)nn3)CC2)n1,5.8,
C#CCOCCOCCOCCNc1nc(N2CCN(C(=O)Cn3cc(CCCN=C(N)N)nn3)CC2)nc(N2CCN(C(=O)[C@H]([C@@H](C)O)n3cc(CCCCN)nn3)CC2)n1,2.8,
Brc1ccc(COc2cccc3cccnc23)cc1,4.1,
CCC(C(=O)NCc1ccco1)N(C(=O)CNS(=O)(=O)c1ccc(F)cc1)c1ccccc1F (centres undefined),36.5*,TbREL1 conf=1.9
C[C@H]1CN(C(=O)OC(C)(C)C)CCN1c1ccc(Br)c(C#N)c1,-0.9,
O=C(Cc1ccccc1)NCC(=O)Nc1cccc(Br)c1,-0.1,
CN(C)C(=O)COc1ccc(C(=O)/C=C/c2cccnc2)cc1,8.5,
CCOc1ccc(-n2c(SCC(=O)Nc3ccc(S(=O)(=O)Nc4nccs4)cc3)nnc2-c2ccccc2)cc1,-4.1,
Cc1ccccc1-c1cnc(C(O)c2ccc(F)c(F)c2)[nH]1 (centres undefined),-0.4,
COC(=O)[C@]12C[C@H](CC(=O)N3CCC(c4ccccc4)CC3)C(=O)N(Cc3cccc4ccccc34)C1=C[C@H](C(C)C)O[C@@H]2C1CC1,0.7,
O=C(O)CCCNC(=O)Nc1ccccc1,0.9,
CCCS(=O)(=O)NC(=O)C1(C)CCN(C(=O)C2(c3ccc(Cl)cc3)CCCC2)C1 (centres undefined),-0.4,
COc1ccc(OCC(O)Cn2c(=N)n(Cc3ccccc3)c3ccccc32)cc1 (centres undefined),9.9,
C=CC[C@@H](Cc1ccc(F)cc1)C(=O)OC[C@@H]1CCCN1C(=O)[C@@H](CC=C)CC(=O)N(CCO)Cc1ccccc1,-2.0,
COc1ccc(CCN2CCC(CN3C(=S)NC[C@@H]3Cc3ccccc3)CC2)cc1OC,-4.0,
CCCCCCCCN1C(=O)[C@@H](CC(=O)N2CCCCC2)C[C@@]2(C(=O)OC)C1=C[C@H](COCc1ccccc1)O[C@@H]2C,-2.0,
C#CCOCCOCCOCCNc1nc(N2CCOCC2)nc(N2CCN(C(=O)[C@H](CCC(=O)O)n3cc(C(N)CO)nn3)CC2)n1 (some centres undefined),15.7*,TbREL1 conf=5.0
COC(=O)C1=C(C)N(Cc2ccccc2C(F)(F)F)C(=NCc2ccc(C(F)(F)F)cc2)NC1c1ccccc1 (centres undefined),15.9*,TbREL1 conf=18.3*
CCC[C@H]1[C@@H](OC(=O)NC2CCC2)CC[C@@]23CCCN2C(=O)CCC[C@@H]13,-4.0,
N#CCSc1nccc(/C=C/c2ccccc2)n1,12.0*,TbREL1 conf=2.5
O=C(Cc1cccs1)NC1CCCCN(Cc2ccc(Cl)cc2)C1=O (centres undefined),-1.8,
O=c1[nH][nH]c2c1[C@H](CCc1cccc(Cl)c1)O[C@H](C1CCCC1)C2,-2.8,
O=C(CSc1nc2ccccc2nc1N1CCCC1)N1CCN(c2cccc(C(F)(F)F)c2)CC1,7.2,
O=C1CCC[C@H]2C[C@H](NCc3ccc(F)cc3)CC[C@]23CCCN13,0.1,
SMILES,TbREL1 primary,others
COCCCNCCCOc1ccc(Cl)cc1Br,11.2*,TbREL1 conf=6.3
CN1CCN(CCOc2ccc(Cl)c(Cl)c2)CC1,6.8,
Cc1ccccc1CNC(=O)c1cccc2c1C(=O)N(Cc1cccnc1)C2,1.1,
C=CC[C@@H](Cc1ccc(F)cc1)C(=O)OC[C@@H]1CCCN1C(=O)[C@@H](CC=C)CC(=O)NCCO,-2.3,
C[C@@H]1[C@@H](c2ccccc2)OC(O)([C@H](Cc2ccccc2)NC(=O)OC(C)(C)C)CN1C (some centres undefined),-3.2,
O=C(/C=C(\Nc1cc(Cl)c(F)c(Cl)c1)c1ccccc1)c1ccccc1,4.9,
COc1ccc2ccccc2c1-c1c(C(=O)c2ccc(Br)cc2)[nH]c(N)c1C(=O)NC1CCCCC1,-1.2,
COc1ccc(CNC(=O)C2CCCN(c3nc4ccccc4o3)C2)cc1 (centres undefined),1.0,
Cc1cc(NS(=O)(=O)c2ccc(NC(=O)CSc3nnc(-c4ccco4)n3-c3ccc(Cl)cc3)cc2)nc(C)n1,-1.7,
C#CCOCCOCCOCCNc1nc(N2CCN(C(=O)[C@H]([C@@H](C)CC)n3cc([C@@H](N)CO)nn3)CC2)nc(N2CCN(C(=O)[C@H](CCCCN)n3cc([C@@H](N)CO)nn3)CC2)n1,4.6,
N#Cc1cnc(SCC(=O)c2ccccc2)nc1N,-2.5,
O=C(Nc1ccc(C(O)(C(F)(F)F)C(F)(F)F)cc1)c1ccccc1C(F)(F)F,1.0,
O=C(NN=Cc1ccco1)c1cccnc1,9.4,
